According to PubChem BioAssay (NCATS):
Inconclusive results are not listed. Where a call stands in place of a potency, no number is given. Calls of active or inactive are those of the source. Unless noted, the call rests on the fitted dose curve; in most records, active means well fitted curve in the direction sought with a large enough effect; inconclusive means small, poorly fitted or top-dose-only effect, or another doubt; inactive means no such curve, though single readings can be large; an effect the other way counts as inactive or inconclusive.

Tests used:
[1] = target: Aldehyde dehydrogenase, mitochondrial (Homo sapiens) (UniProt P05091); experiment: qHTS for Inhibitors of the Aldehyde Dehydrogenase Family (ALDH2) Primary screen (AID 2061308); further: nearly all actives have a fitted effect of over 55% in size
[2] = qHTS for Inhibitors of the Aldehyde Dehydrogenase Family (ALDH1A2, ALDH1A3, ALDH2, ALDH3A1) (AID 2061307); further: nearly all actives have a fitted effect of over 50% in size; on potency: test system not described further here; potency means the concentration at half of the fitted maximal effect
[3] = target: Retinaldehyde dehydrogenase 3 (Homo sapiens) (UniProt P47895); experiment: qHTS for Inhibitors of the Aldehyde Dehydrogenase Family (ALDH1A3) Validation screen (AID 2061312); further: nearly all actives have a fitted effect of over 45% in size
[4] = target: Retinal dehydrogenase 2 (Homo sapiens) (UniProt O94788); experiment: qHTS for Inhibitors of the Aldehyde Dehydrogenase Family (ALDH1A2) Confirmation screens (AID 2061314); further: nearly all actives have a fitted effect of over 65% in size; further: potency means the concentration at half of the fitted maximal effect
[5] = target: Retinaldehyde dehydrogenase 3 (Homo sapiens) (UniProt P47895); experiment: qHTS for Inhibitors of the Aldehyde Dehydrogenase Family (ALDH1A3) Primary screen (AID 2061315)
[6] = target: Aldehyde dehydrogenase 1A1 (Homo sapiens) (UniProt P00352); experiment: qHTS for Inhibitors of the Aldehyde Dehydrogenase Family (ALDH1A1) Confirmatory screens (AID 2061316); further: nearly all actives have a fitted effect of over 65% in size; further: potency means the concentration at half of the fitted maximal effect
[7] = target: Aldehyde dehydrogenase, mitochondrial (Homo sapiens) (UniProt P05091); experiment: qHTS for Inhibitors of the Aldehyde Dehydrogenase Family (ALDH2) Confirmatory screens (AID 2061303; active means well fitted inhibition curve with a large enough effect; title and protocol of this record describe different tests; further: nearly all actives have a fitted effect of over 45% in size)

COc1cc2c(cc1O)C1(OC)Cc3ccc4c(c3C1N(C)CC2)OCO4 (stereo not given)
Potency [1]: inactive

O=C(NCc1ccc(S(=O)(=O)c2cc(F)cc(F)c2)cc1)c1ccc2nccn2c1
Potency [2]: 10.1 µM (active)
Potency [1]: inactive
Potency [3]: inactive
Potency [4]: inactive
Potency [5]: inactive
Potency [6]: 11.3 µM (active)

O=C(C1OC1/C=C/c1ccc2c(c1)OCO2)N1CCCCC1 (stereo not given)
Potency [2]: inactive
Potency [1]: inactive
Potency [4]: inactive

COc1ccc(C2Nc3ccccc3C(=O)N2Cc2ccccc2)cc1COc1ccc(F)cc1 (stereo not given)
Potency [7]: inactive
Potency [1]: inactive
Potency [4]: 15.9 µM (active)
Potency [5]: inactive
Potency [6]: inactive

Cc1ccc(C(=O)C(C)CN2CCCCC2)cc1 (stereo not given)
Potency [1]: inactive
Potency [3]: inactive
Potency [5]: inactive

N#CCc1ccc(O)cc1O[C@@H]1O[C@H](CO)[C@@H](O)[C@H](O)[C@H]1O
Potency [1]: inactive
Potency [5]: inactive
